# Tests used:
# Assay in all cases: DAPPL (digital affinity profiling via proximity ligation, sequencing); 10 mM Tris-HCl pH 7.5, 50 mM NaCl, 1 mM DTT, 4% glycerol, room temperature, 30 min; GST-TFs on glutathione beads, 16-mer random dsDNA library, 0.1% formaldehyde crosslink after washing; high values mean tight binding
# FLI1 = target: T1, FLI1 (Homo sapiens, UniProt Q01543 1-452); details: protein: recombinant; tags: N-terminal GST; dsDNA, one strand shown
# T1 sequence: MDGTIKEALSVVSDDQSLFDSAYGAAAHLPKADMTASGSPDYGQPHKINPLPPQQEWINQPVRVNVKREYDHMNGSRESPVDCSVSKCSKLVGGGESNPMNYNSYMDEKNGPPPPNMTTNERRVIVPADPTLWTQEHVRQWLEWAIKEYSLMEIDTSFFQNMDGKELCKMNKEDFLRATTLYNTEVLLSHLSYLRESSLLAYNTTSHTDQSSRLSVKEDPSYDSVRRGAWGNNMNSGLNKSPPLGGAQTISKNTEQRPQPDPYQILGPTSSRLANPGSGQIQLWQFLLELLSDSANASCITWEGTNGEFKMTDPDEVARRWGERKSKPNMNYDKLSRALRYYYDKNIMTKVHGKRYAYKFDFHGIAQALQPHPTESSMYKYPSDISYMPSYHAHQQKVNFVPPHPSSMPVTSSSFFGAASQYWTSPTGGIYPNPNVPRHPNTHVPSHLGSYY
# Summary of the method: (§1)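 Binding signal is each hexamer's read frequency for a factor divided by its frequency in the tag-only sample. The factors were GST-fused human transcription factors from yeast, captured on glutathione beads, DNA-barcoded and pooled with that sample. Pools were incubated with 200 nmole of a random double-stranded 16-mer DNA library in Tris/NaCl/DTT/glycerol buffer at room temperature for 30 min, then washed, crosslinked with 0.1% formaldehyde, proximity-ligated with BsaI/T4 ligase (1 h, 37 °C), PCR-amplified and sequenced on an Illumina NextSeq500.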
# ELK1 = target: T2, ELK1 (Homo sapiens, UniProt P19419 1-428); details: protein: recombinant; tags: N-terminal GST; dsDNA, one strand shown
# T2 sequence: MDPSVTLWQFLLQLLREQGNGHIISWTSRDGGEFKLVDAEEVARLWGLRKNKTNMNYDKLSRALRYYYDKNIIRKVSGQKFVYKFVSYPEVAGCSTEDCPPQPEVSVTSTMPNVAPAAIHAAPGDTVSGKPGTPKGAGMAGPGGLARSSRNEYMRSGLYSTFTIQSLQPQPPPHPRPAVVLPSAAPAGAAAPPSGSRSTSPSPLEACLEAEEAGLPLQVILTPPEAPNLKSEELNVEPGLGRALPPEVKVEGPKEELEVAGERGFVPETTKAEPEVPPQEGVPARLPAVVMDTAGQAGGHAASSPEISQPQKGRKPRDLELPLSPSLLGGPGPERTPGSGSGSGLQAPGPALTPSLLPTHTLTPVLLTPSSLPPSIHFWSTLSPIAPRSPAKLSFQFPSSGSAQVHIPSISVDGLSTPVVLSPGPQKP
# Summary of the method: as §1
# GABPA = target: T3, GABPA (Homo sapiens, UniProt Q06546 1-454); details: protein: recombinant; tags: N-terminal GST; dsDNA, one strand shown
# T3 sequence: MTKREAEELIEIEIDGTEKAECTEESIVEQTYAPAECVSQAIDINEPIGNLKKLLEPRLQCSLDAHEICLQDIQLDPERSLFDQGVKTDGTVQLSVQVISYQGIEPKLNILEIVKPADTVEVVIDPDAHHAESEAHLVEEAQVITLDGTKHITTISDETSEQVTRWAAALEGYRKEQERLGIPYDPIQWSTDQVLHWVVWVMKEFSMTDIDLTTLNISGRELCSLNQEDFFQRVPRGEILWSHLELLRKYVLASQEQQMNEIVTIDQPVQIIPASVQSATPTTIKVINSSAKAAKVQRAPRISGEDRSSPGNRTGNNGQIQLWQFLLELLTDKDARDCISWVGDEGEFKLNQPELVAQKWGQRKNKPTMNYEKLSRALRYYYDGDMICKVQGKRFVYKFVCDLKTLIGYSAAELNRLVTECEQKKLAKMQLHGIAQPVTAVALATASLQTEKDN
# Summary of the method: as §1
# ERG = target: T4, ERG (Homo sapiens, UniProt P11308 1-479); details: protein: recombinant; tags: N-terminal GST; dsDNA, one strand shown
# T4 sequence: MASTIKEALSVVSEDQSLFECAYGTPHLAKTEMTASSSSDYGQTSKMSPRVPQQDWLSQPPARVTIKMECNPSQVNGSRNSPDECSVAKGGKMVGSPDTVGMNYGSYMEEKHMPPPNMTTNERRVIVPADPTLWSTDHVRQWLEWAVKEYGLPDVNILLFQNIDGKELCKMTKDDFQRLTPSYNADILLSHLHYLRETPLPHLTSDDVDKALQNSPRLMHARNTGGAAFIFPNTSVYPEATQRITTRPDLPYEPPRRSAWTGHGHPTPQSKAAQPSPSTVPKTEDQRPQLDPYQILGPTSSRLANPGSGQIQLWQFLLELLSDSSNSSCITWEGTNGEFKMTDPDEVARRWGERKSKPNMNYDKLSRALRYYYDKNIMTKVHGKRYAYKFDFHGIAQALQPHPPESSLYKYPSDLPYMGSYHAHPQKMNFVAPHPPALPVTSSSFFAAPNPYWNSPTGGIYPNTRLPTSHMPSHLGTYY
# Summary of the method: as §1
# ELF1 = ELF1 (Homo sapiens, UniProt P32519 1-619); details: protein: recombinant; tags: N-terminal GST; dsDNA, one strand shown
# ELF1, sequence (P32519 whole entry): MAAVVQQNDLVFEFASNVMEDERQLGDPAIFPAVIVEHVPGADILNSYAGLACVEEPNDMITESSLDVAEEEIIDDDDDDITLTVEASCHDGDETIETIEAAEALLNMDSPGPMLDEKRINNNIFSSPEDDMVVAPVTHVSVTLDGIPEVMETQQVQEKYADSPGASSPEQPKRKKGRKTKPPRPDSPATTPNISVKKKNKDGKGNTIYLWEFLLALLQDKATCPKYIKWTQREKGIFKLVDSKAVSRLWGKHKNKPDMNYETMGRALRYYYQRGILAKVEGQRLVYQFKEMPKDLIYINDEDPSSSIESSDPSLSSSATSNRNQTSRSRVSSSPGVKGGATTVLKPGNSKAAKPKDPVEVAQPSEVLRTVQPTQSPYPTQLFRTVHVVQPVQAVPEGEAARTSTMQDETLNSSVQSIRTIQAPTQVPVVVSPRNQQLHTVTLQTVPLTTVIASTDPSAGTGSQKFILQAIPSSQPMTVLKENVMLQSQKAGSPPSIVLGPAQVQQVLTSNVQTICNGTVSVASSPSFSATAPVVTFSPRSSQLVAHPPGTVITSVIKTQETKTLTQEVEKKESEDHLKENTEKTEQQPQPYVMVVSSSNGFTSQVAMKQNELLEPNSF
# Summary of the method: as §1
# EHF = target: T5, EHF (Homo sapiens, UniProt Q9NZC4 1-300); details: protein: recombinant; tags: N-terminal GST; dsDNA, one strand shown
# T5 sequence: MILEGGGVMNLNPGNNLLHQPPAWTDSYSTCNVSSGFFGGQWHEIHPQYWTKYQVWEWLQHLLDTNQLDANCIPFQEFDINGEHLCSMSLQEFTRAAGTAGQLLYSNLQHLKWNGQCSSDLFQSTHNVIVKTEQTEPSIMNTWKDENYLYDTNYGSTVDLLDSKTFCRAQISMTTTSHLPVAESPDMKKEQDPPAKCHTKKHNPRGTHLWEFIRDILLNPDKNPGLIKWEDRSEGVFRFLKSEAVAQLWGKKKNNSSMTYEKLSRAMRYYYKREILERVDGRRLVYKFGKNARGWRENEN
# Summary of the method: as §1
# SPI1 = SPI1 (Homo sapiens, UniProt P17947 1-270); details: protein: recombinant; tags: N-terminal GST; dsDNA, one strand shown
# Summary of the method: as §1
# SPIB = SPIB (Homo sapiens, UniProt Q01892 1-262); details: protein: recombinant; tags: N-terminal GST; dsDNA, one strand shown
# SPIB, sequence (Q01892 whole entry): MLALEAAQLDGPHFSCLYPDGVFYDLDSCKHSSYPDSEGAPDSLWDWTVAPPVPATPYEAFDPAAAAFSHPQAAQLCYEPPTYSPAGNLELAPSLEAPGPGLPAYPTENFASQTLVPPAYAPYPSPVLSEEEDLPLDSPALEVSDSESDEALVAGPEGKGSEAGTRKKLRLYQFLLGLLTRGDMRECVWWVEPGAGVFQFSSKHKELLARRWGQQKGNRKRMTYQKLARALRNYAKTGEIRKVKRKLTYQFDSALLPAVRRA
# Summary of the method: as §1
# ELK3 = target: T6, ELK3 (Homo sapiens, UniProt P41970 1-407); details: protein: recombinant; tags: N-terminal GST; dsDNA, one strand shown
# T6 sequence: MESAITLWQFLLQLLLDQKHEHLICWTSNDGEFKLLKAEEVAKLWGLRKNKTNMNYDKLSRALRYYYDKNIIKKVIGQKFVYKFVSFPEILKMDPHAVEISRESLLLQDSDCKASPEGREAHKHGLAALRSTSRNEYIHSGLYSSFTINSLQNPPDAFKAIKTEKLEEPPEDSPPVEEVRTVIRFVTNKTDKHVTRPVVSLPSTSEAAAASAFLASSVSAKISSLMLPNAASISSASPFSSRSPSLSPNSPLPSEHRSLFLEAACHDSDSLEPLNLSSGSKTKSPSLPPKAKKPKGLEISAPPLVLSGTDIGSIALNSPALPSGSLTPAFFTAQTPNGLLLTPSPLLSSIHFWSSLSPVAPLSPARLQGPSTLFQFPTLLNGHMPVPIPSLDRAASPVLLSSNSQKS
# Summary of the method: as §1
# FEV = target: T7, FEV (Homo sapiens, UniProt Q99581 1-238); details: protein: recombinant; tags: N-terminal GST; dsDNA, one strand shown
# T7 sequence: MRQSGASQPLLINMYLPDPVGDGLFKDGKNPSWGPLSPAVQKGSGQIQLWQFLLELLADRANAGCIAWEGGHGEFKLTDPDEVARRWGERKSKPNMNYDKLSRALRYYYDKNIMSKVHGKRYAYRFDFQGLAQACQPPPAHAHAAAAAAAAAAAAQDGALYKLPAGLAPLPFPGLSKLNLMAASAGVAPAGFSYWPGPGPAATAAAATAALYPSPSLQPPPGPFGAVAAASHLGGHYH
# Summary of the method: as §1
# ETV5 = ETV5 (Homo sapiens, UniProt P41161 1-510); details: protein: recombinant; tags: N-terminal GST; dsDNA, one strand shown
# ETV5, sequence (P41161 whole entry): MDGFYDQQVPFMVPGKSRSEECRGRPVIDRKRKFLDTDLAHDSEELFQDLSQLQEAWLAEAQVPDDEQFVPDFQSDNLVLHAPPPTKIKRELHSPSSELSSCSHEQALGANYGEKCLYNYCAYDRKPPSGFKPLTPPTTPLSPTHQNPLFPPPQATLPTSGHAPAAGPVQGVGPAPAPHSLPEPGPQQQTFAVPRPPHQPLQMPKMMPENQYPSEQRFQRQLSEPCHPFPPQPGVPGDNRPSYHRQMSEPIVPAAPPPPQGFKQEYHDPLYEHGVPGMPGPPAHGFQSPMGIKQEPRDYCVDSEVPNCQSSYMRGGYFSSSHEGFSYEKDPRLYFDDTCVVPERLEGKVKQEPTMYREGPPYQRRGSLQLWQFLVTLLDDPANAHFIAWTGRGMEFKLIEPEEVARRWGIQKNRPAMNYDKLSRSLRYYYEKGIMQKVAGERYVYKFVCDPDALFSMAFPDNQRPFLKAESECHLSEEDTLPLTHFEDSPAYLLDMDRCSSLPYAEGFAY
# Summary of the method: as §1
# HSF1 = HSF1 (Homo sapiens, UniProt Q00613 1-529); details: protein: recombinant; tags: N-terminal GST; chain copies: 3; dsDNA, one strand shown
# HSF1, sequence (Q00613 whole entry): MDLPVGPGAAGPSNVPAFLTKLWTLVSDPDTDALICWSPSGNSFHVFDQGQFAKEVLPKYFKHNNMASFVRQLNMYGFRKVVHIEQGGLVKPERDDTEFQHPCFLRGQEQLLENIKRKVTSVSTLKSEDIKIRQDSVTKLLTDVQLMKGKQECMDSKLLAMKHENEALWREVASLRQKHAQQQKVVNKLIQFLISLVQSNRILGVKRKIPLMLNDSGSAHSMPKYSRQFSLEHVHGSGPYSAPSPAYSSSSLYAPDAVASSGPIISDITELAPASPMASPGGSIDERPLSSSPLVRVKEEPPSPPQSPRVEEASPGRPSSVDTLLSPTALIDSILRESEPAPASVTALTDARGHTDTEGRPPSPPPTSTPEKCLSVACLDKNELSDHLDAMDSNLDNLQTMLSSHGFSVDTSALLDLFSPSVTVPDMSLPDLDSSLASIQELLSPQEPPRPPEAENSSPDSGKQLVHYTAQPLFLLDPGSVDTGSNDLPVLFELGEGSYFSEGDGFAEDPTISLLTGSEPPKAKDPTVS
# Summary of the method: as §1
# SPIC = target: T8, SPIC (Homo sapiens, UniProt Q8N5J4 1-248); details: protein: recombinant; tags: N-terminal GST; dsDNA, one strand shown
# T8 sequence: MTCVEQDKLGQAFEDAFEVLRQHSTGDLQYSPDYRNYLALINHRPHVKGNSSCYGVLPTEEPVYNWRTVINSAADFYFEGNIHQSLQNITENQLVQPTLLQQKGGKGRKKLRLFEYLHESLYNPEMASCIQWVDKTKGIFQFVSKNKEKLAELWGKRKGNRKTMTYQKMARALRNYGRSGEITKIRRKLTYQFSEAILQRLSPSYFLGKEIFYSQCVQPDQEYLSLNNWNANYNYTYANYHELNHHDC
# Summary of the method: as §1
# ELF4 = ELF4 (Homo sapiens, UniProt Q99607 1-663); details: protein: recombinant; tags: N-terminal GST; dsDNA, one strand shown
# ELF4, sequence (Q99607 whole entry): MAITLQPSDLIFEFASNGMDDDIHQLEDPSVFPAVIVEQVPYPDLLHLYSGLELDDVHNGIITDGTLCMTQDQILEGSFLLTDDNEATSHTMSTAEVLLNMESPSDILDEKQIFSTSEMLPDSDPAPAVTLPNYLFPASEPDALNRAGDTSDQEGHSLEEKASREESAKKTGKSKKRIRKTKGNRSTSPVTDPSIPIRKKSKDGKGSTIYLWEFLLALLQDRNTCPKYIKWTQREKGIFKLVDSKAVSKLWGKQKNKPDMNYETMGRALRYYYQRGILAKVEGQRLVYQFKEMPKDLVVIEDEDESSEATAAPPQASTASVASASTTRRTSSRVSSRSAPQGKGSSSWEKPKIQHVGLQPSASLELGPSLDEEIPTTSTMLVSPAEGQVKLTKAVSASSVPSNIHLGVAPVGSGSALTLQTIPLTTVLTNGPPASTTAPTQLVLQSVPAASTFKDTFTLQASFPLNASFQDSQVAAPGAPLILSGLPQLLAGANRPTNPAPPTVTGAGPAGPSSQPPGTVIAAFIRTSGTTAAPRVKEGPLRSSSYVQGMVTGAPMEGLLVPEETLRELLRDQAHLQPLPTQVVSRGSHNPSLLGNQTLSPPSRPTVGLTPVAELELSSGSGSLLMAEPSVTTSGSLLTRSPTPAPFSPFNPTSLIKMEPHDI
# Summary of the method: as §1
# ELK4 = target: T9, ELK4 (Homo sapiens, UniProt P28324-2 1-405); details: protein: recombinant; tags: N-terminal GST; dsDNA, one strand shown
# T9 sequence: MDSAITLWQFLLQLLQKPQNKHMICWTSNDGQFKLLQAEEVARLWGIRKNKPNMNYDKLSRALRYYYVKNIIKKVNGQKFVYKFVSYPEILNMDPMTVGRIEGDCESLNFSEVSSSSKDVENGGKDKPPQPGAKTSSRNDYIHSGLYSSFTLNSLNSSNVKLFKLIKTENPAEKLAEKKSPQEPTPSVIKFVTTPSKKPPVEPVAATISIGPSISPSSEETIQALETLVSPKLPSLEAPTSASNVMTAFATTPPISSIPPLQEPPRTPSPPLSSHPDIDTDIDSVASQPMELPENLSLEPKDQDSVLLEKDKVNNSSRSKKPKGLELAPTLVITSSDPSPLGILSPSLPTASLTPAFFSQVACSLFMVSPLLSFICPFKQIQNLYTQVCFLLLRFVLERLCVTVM
# Summary of the method: as §1
# ETV2 = target: T10, ETV2 (Homo sapiens, UniProt O00321 1-342); details: protein: recombinant; tags: N-terminal GST; dsDNA, one strand shown
# T10 sequence: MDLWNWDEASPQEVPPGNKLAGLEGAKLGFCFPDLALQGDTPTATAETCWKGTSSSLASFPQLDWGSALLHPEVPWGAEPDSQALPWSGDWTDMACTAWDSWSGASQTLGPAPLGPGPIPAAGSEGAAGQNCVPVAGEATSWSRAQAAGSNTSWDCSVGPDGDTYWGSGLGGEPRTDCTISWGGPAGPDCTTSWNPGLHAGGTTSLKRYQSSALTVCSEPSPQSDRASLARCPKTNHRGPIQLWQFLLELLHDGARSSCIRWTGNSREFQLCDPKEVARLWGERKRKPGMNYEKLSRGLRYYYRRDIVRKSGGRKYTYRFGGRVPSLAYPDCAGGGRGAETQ
# Summary of the method: as §1
# ELF3 = target: T11, ELF3 (Homo sapiens, UniProt P78545 1-371); details: protein: recombinant; tags: N-terminal GST; dsDNA, one strand shown
# T11 sequence: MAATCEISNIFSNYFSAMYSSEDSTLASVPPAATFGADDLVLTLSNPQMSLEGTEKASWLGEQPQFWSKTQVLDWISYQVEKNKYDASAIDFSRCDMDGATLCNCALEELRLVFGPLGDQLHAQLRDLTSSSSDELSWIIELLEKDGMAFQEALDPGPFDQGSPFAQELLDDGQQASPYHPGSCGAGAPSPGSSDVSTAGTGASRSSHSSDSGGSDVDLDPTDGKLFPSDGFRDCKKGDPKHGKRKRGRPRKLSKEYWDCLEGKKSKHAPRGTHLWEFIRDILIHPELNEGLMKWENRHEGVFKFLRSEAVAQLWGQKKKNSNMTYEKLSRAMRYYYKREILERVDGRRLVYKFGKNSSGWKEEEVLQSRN
# Summary of the method: as §1
# CRX = CRX (Homo sapiens, UniProt O43186 1-299); details: protein: recombinant; tags: N-terminal GST; dsDNA, one strand shown
# CRX, sequence (O43186 whole entry): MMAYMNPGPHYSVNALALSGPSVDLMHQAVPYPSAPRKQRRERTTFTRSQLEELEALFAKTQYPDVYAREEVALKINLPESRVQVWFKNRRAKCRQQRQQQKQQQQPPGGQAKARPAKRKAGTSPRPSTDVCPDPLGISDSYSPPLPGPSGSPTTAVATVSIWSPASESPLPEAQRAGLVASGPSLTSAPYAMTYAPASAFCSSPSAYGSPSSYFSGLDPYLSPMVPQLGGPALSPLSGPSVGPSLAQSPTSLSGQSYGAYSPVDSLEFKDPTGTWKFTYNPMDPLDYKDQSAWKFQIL
# Summary of the method: as §1
# ETV1 = ETV1 (Homo sapiens, UniProt P50549 1-477); details: protein: recombinant; tags: N-terminal GST; dsDNA, one strand shown
# ETV1, sequence (P50549 whole entry): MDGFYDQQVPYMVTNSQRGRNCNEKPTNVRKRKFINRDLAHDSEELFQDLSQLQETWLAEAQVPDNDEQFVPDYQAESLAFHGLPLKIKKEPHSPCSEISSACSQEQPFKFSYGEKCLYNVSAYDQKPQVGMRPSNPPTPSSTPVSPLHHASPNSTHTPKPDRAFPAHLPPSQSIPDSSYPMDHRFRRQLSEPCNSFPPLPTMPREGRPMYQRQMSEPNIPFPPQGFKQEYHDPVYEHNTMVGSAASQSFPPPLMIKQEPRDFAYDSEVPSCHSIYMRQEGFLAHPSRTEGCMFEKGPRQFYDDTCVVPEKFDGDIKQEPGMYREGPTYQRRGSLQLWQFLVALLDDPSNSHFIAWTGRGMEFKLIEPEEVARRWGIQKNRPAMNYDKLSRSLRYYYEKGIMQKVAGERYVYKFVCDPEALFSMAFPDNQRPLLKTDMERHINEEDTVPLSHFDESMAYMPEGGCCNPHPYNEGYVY
# Summary of the method: as §1
sequence,measurement,setting,value
ACCTGG,binding signal,FLI1,"1.25 fold enrichment (6-mer frequency, TF over GST control)"
same,binding signal,ELK1,"1.28 fold enrichment (6-mer frequency, TF over GST control)"
same,binding signal,GABPA,"1.25 fold enrichment (6-mer frequency, TF over GST control)"
same,binding signal,ERG,"1.25 fold enrichment (6-mer frequency, TF over GST control)"
same,binding signal,ELF1,"1.25 fold enrichment (6-mer frequency, TF over GST control)"
same,binding signal,EHF,"1.22 fold enrichment (6-mer frequency, TF over GST control)"
same,binding signal,SPI1,"1.2 fold enrichment (6-mer frequency, TF over GST control)"
same,binding signal,SPIB,"1.31 fold enrichment (6-mer frequency, TF over GST control)"
same,binding signal,ELK3,"1.23 fold enrichment (6-mer frequency, TF over GST control)"
same,binding signal,FEV,"1.17 fold enrichment (6-mer frequency, TF over GST control)"
same,binding signal,ETV5,"1.2 fold enrichment (6-mer frequency, TF over GST control)"
same,binding signal,HSF1,"1.2 fold enrichment (6-mer frequency, TF over GST control)"
same,binding signal,SPIC,"1.18 fold enrichment (6-mer frequency, TF over GST control)"
same,binding signal,ELF4,"1.33 fold enrichment (6-mer frequency, TF over GST control)"
same,binding signal,ELK4,"1.25 fold enrichment (6-mer frequency, TF over GST control)"
same,binding signal,ETV2,"1.35 fold enrichment (6-mer frequency, TF over GST control)"
same,binding signal,ELF3,"1.19 fold enrichment (6-mer frequency, TF over GST control)"
same,binding signal,CRX,"1.14 fold enrichment (6-mer frequency, TF over GST control)"
same,binding signal,ETV1,"1.29 fold enrichment (6-mer frequency, TF over GST control)"
